Screening results deposited in PubChem by National Center for Advancing Translational Sciences (NCATS).
NPR1 antag = human Npr1 receptor antagonism | 76,000 tested, 1.6% active | P16066 | Potency, µM (highest dose often 46.3 µM), most hits filed as inhibitors | HEK293 hNpr1 GloSensor cGMP, ANP-stimulated luminescence; calls by dose curve; also: nearly all actives have a fitted effect of over 60% in size
Target sequence (P16066 whole entry, looked up): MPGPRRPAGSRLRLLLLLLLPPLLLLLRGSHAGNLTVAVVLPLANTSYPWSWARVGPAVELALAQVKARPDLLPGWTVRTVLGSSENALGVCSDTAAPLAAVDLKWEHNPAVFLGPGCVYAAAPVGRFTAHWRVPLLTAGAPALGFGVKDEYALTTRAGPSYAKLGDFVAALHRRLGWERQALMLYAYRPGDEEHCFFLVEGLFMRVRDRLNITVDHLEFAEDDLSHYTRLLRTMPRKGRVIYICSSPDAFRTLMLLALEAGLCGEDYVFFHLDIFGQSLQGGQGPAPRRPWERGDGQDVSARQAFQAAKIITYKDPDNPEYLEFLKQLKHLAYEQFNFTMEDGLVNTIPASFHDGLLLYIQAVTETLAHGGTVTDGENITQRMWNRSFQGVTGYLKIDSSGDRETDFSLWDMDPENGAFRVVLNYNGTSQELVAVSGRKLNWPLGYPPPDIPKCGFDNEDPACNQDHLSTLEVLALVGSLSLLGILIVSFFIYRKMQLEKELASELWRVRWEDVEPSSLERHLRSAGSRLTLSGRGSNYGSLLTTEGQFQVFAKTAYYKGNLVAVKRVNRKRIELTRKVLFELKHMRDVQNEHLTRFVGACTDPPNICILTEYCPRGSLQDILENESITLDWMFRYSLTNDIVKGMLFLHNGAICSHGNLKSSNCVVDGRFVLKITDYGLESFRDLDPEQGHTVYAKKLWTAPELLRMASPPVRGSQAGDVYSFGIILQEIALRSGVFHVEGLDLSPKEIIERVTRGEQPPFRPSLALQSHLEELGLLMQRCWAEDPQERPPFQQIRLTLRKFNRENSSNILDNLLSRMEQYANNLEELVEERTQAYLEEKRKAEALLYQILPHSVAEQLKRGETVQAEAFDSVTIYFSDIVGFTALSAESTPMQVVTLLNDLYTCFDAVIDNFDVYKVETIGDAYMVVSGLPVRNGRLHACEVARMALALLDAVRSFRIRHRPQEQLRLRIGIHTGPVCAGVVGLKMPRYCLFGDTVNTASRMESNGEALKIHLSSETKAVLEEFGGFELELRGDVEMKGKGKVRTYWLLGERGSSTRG
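Compound pre-incubated 30 min at room temperature on GloSensor-loaded HEK293 cells stably carrying hNpr1 and the pGS-40F cGMP biosensor. Stimulation uses hNppA at 0.1 nM final; luminescence is taken at baseline and 20 min post-agonist.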
HEK cytotox = kills HEK 293 cells | 94,000 tested, 6.6% active | Potency, µM (doses to about 115 µM), most hits filed as inhibitors | HEK 293 viability, ATP luminescence (CellTiter-Glo), 48-72 h; also: nearly all actives have a fitted effect of over 60% in size
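HEK 293 cells seeded at 250 cells/well were exposed to compound for 48 or 72 hr at 37 degree Celsius. Viability taken as ATP content by CellTiter-Glo luminescence.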
3T3 cytotox = kills NIH 3T3 cells. AID 1345082. NIH 3T3 viability, CellTiter-Glo ATP luminescence, 48-72 h. 94,000 tested, 4.3% active. Potency, µM (doses to about 96.7 µM), most hits filed as inhibitors; also: nearly all actives have a fitted effect of over 55% in size
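Cytotoxicity is measured as loss of cellular ATP: NIH 3T3 cells (400/well) are exposed to compound for 48 or 72 hr at 37 °C, then CellTiter-Glo luminescence is imaged after 10 min at room temperature.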
FLuc inh = inhibitors of firefly (Photinus pyralis) luciferase. purified P. pyralis luciferase, luminescence, biochemical. Potency, µM (top dose mostly 115 µM), usual class: inhibitors. 76,000 tested, 2.5% active; also: nearly all actives have a fitted effect of over 65% in size
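Inhibitors were tested against purified firefly luciferase in a biochemical, low-substrate format (both substrates at 10uM) and luminescence measured with a CCD imager.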
Hits are given with their value; 0 = inactive; ? = inconclusive; - = not tested or not shown; ! = a repeat was not active. The list is not random: actives were taken first. Their share in the collection is about 11%. Unless noted, calls follow the shape of the dose curve; as a rule, active = well fitted curve in the direction sought with a large enough effect; inconclusive = small, poorly fitted or top-dose-only effect, or another doubt; inactive = no such curve, though single readings can be large; an effect the other way counts as inactive or inconclusive.

SMILES	NPR1 antag	HEK cytotox	3T3 cytotox	FLuc inh
CC(=O)N1CCC(N2C(=O)c3c(c(C)nn3-c3ccccc3)C2C)CC1 (stereo not given)	-	0	?	-
Cc1ccc(NC(=O)N2CCc3c(C(=O)NC(C)c4cccnc4)cccc32)cc1 (stereo not given)	4.47µM	?	?	0.398µM
O=C1NC(=NC2CCCC2)C2(CCCN(Cc3ccccc3)C2)N1c1cccnc1 (stereo not given)	-	0	25.1µM	-
O=C(O)c1cccc(CN2CC(COc3ccccc3)C3(C2)CN(c2ccccc2)C3)c1 (stereo not given)	0	?	0	0
O=C(c1ccc(C(F)(F)F)cc1)N1CCc2nc(-c3ccc(Cl)cc3)nc(-c3ccccc3)c2C1	0	20µM	0	0
COc1cccc(C(=O)N2CCc3nc(-c4ccccc4)nc(-c4ccc(Cl)cc4)c3C2)c1	0	40µM	?	0
CNC(=O)c1cc(C2CC2)nc2c1c(C1CCN(C(=O)N(C)C)C1)nn2C (stereo not given)	-	0	0	-
CCCCNC(=O)CC(c1cccc2c1OCO2)c1c[nH]c2c(CC)cccc12 (stereo not given)	0	44.7µM	?	0
CC(C)CCN1CCOc2cc([S+](=O)([O-])Nc3nncs3)ccc2C1	0	0	32µM	0
Cc1ccncc1C(=O)N1CCC(Oc2ccccc2-c2nc(C3CC3)no2)C1 (stereo not given)	-	?	0	-
COC1CCN(CC2CCCCCN2C(=O)Nc2ccc3c(c2)OCCO3)CC1 (stereo not given)	0	0	0	17.8µM
O=C(Cc1c[nH]c2ncc(-c3cccnc3)cc12)NC1CC1	0	0	70.8µM	0
COc1ccccc1Nc1ccnc(N2CCC[C@H]2C(=O)N2CCCC2)n1	-	0	0	-
O=C(NCc1ccccc1)c1ccccc1OC1CN(Cc2ccc(F)c(F)c2)C1	0	?	39.8µM	0
COc1ccc(CN2CC[C@H](c3nc4ccc(OC)cc4[nH]3)C2)cc1	0	?	?	?
CN(C)C(=O)C1CCCN(Cc2cccc(-c3cccs3)c2)C1 (stereo not given)	-	100µM	?	-
Cc1nc2cnccn2c1C(=O)N1CCOCC1	-	0	0	-
O=C(NCC1CCN(c2cc(-c3ccc(F)cc3)[nH]n2)CC1)c1n[nH]c2c1CCCC2	?	39.8µM	35.5µM	?
COCC(=O)NC[C@@H]1C=C(C)[C@H](Cc2nc3ccc(F)cc3[nH]2)C[C@H]1C(C)C	0	?	50µM	0
CCOc1ccccc1CNC(=O)c1cc2n(n1)CC(c1ccc(Cl)cc1)OC2 (stereo not given)	0	25µM	?	0
COCCCNC(=O)c1ccc2nnc(CC3CC3)n2c1	-	0	0	-
CC(C)c1ccc(CN2CCC3(CC2)COCCN3C(=O)OCc2ccccc2)cc1	?	50.1µM	35.5µM	0
COc1ccc(CN2CCC3(CC2)COCCN3C(=O)OCc2ccccc2)cc1O	0	0	?	0
Cc1ccccc1-c1[nH]nc2ncc(-c3ccccc3F)nc12	0	50.1µM	?	0
Cc1ccc(-c2nnc3ccc(NCc4cccs4)nn23)nc1	0	100µM	?	0
SMILES	NPR1 antag	HEK cytotox	3T3 cytotox	FLuc inh
O=C(Nc1ccccc1Cl)N1CCCC2(C1)Nc1cccnc1NC2=NC1CCCC1 (stereo not given)	0	?	44.7µM	0
O=C(NCCc1ccccc1)c1nc2cccnc2n(C2CC2)c1=O	-	0	0	-
O=C([C@@H]1C[C@H](Oc2ccccc2)CN1C(=O)CCc1c[nH]c2ccccc12)N1CCOCC1	0	0	0	0
Cc1nn(-c2ccccc2)c2c1C(C)N(CC1CN(C(=O)c3ccc(Cl)nc3)C1)C2=O (stereo not given)	-	0	?	-
CC(C)CN1CCN(C2CCOC3(CCN(S(=O)(=O)Cc4ccccc4)CC3)C2)CC1 (stereo not given)	-	0	0	-
Cc1nc(-c2cccc(Cl)c2)n(CC(=O)Nc2ccc(C(F)(F)F)cc2)c(=O)c1CCO	0	31.6µM	15.8µM	0
COCc1cn([C@H]2CO[C@H]3[C@@H]2OC[C@H]3OC(=O)Nc2cccc(C(F)(F)F)c2)nn1	0	79µM	?	0
O=C(c1ccsc1)N1CCCn2cc(-c3ccccc3F)nc21	0	0	0	35.5µM
CC(C)NC(=O)N1CCN(c2nccc(Nc3ccccc3Cl)n2)CC1	-	?	35µM	-
O=C1CN(S(=O)(=O)c2ccc(F)cc2)CC(O)CN1CCCc1ccccc1 (stereo not given)	-	?	0	-
COc1ccccc1-c1nccc2c(=O)cc(N3CCOCC3)oc12	0	?	25µM	0
CNC(=O)C1CCCN(Cc2cccc(-c3cccs3)c2)C1 (stereo not given)	-	100µM	0	-
CCc1cccc2c(C(CC(=O)NCc3ccco3)c3ccc(OC)c(OC)c3)c[nH]c12 (stereo not given)	0	?	?	0
c1ccc(NCC2CN(Cc3ccccn3)CC23CN(c2ccccc2)C3)cc1 (stereo not given)	0	79.4µM	?	0
CC(C)(C)OC(=O)N1CC(Nc2ccccc2O)C1	-	0	0	-
O=C(c1ccccc1)N1CCC2(CC1)N=C(c1cccc(Br)c1)NO2	0	?	?	0
COc1ccc(CN(C)C(=O)C2(c3ccc(OC)cc3)CCOCC2)cc1	-	?	0	-
CCC1Oc2ccc(NC(=O)COC)cc2CN(Cc2ccc(Cl)cc2)C1=O (stereo not given)	0	?	?	0
COc1ccc(CNC(=O)c2cc3c(N4CCCC4)nc(C)cn3n2)c(OC)c1	0	0	0	0
COc1ccc(CCNC(=O)c2cc3c(=O)[nH]c(C)cn3n2)cc1OC	0	0	0	0
COc1ccc2c(c1)OCC(C(=O)NCCNc1cc(C)ccn1)C2 (stereo not given)	0	0	79µM	0
CC(C)c1ccc(Nc2n[nH]c(C(O)C3CC3)n2)cc1 (stereo not given)	0	?	?	16µM
CSc1ccc(-c2cccc(CN3CCC(NC(=O)c4ccc(F)cc4)CC3)c2)cc1	-	0	0	-
COc1ccc(Nc2ccnc(N3CCCC3C(=O)NCc3ccc(C(F)(F)F)cc3)n2)cc1 (stereo not given)	-	?	0	-
CC#CCn1cc2c3c(cccc31)[C@H](CC(C)C)N[C@H](C(=O)NC1CC1)C2	0	89.1µM	?	0
SMILES	NPR1 antag	HEK cytotox	3T3 cytotox	FLuc inh
CN1c2cc(C(=O)N3CCc4ccccc4C3)ccc2C(=O)N2CCCCC21 (stereo not given)	0	?	0	0
C[C@H]1CCCN1C(=O)c1nnc(CNc2ccc(OC(F)(F)F)cc2)n1-c1ccccc1	0	?	0	0
N#Cc1cccc(C(=O)NC2CCN(c3cc(-c4ccc(F)cc4)[nH]n3)CC2)c1	0	?	?	0
O=C1COc2ccc(OCC3CC3)nc2CN1Cc1ccc(C(F)(F)F)cc1	0	79µM	79µM	0
COC(=O)N1CCC(C(=O)N2CCC(c3nc4ncccc4[nH]3)CC2)C1 (stereo not given)	-	35µM	?	-
CN(C)C(=O)N1CCN(c2ccc3nnc(C4CC4)n3n2)CC1	-	0	0	-
